About 83,000 compounds went through this panel and 20% of them were active in at least one assay; those are over-represented in the sample as a whole.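 Each cell line was grown in a 96-well plate and treated with one concentration of compound for 48 hours. Values below 10 were considered active.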 A number with no mark means an inactive call. The source made the active and inactive calls.

Common to all, as to experiment: NCI-60 one-dose screen, 48 h (100 = growth as untreated, 0 = no growth, -100 = all killed)
What all share (details): 10 µM unless noted

For experiment [1], the system named is SK-MEL-2 melanoma.
For experiment [2], the system named is EKVX NSCLC.
Experiment [3] has as its system SN12C renal.
Experiment [4] has as its system UO-31 renal.
Experiment [5] concerns TK-10 renal.
Experiment [6] concerns ACHN renal.
The subject of experiment [7] is CAKI-1 renal.
Experiment [8] relates to A498 renal.
In experiment [9] the test system is MOLT-4 leukemia.
Experiment [10] concerns SR leukemia.
In experiment [11] the test system is OVCAR-8 ovarian.
In experiment [12] the test system is OVCAR-5 ovarian.
The test system of experiment [13] is OVCAR-4 ovarian.
In experiment [14] the test system is SK-OV-3 ovarian.
The subject of experiment [15] is IGROV1 ovarian.
Experiment [16] concerns OVCAR-3 ovarian.
For experiment [17], the system named is HS 578T breast.
The subject of experiment [18] is NCI/ADR-RES ovarian.
The test system of experiment [19] is CCRF-CEM leukemia.
The subject of experiment [20] is RPMI-8226 leukemia.

As for `S=C(c1ccc2c(c1)OCO2)N1CCN(c2cccc(Cl)c2)CC1`, the growth in experiment [1] was 71.7%; in experiment [2] it was 50.9%; in [3], 50.7%; in experiment [4], 57.4%; in experiment [5] it was 53.3%; in experiment [6] it was 34.6%. For the same compound, the growth in experiment [7] was 15.5%; in experiment [8], 33.3%; in experiment [9], 30.9%; in experiment [10], 11.9%; in experiment [11] it was 38.8%; in experiment [12] it was 44%. In addition, the growth in experiment [13] was 46.3%; in experiment [14], 20.6%; in [15], 37%; in experiment [16] it was -33.7% (active); in experiment [17], -1.66% (active); in experiment [18], -13% (active).
Take `O=C(O)c1cn(C2CC2)c2cc(N3CCN(C(=O)Nc4nc(-c5ccc(Br)cc5)cs4)CC3)c(F)cc2c1=O`: the growth in [1] is -17% (active); in [2], 24.5%; in experiment [3], 6.36% (active); in experiment [5], 34.9%; in [6], 17%; in experiment [7], 42.4%. The growth was -7.91% (active) in [8]; 6.67% (active) in experiment [19]; 8.35% (active) in experiment [9]; 21.5% in [10]; -9.26% (active) in experiment [20]; 10% in [11]. Moreover, the growth was 32.5% in [12]; 0.843% (active) in experiment [14]; 28.8% in experiment [15]; 8.58% (active) in [16]; 3.4% (active) in experiment [17]; 69.4% in [18].
As to `C=C(C)[C@@H]1CC[C@]2(C(N)=O)CC[C@]3(C)[C@H](CC[C@@H]4[C@@]5(C)CC[C@H](OCCC#N)C(C)(C)[C@@H]5CC[C@]43C)[C@@H]12`, the growth in experiment [1] is 92.5%; in [2], 90.4%; in experiment [3], 78.5%; in experiment [5] it was 117%; in [6], 74.1%; in [7] it was 64.5%. Further, the growth was 116% in experiment [8]; 78.9% in [19]; 70% in experiment [9]; 72.7% in [10]; 73.2% in experiment [20]; 86.9% in [11]. The growth in [12] was 76.3%; in experiment [13], 93.2%; in experiment [14] it was 79.5%; in experiment [15], 90%; in experiment [16] it was 110%; in [17] it was 88.3%. In addition, the growth in [18] is 89%.
With `Cc1cccc(N2CCC(=O)NC2=S)c1`, the growth is 122% in [1]; 107% in experiment [2]; 98.2% in experiment [3]; 104% in [5]; 107% in experiment [6]; 101% in experiment [7]. Also, the growth was 107% in experiment [8]; 154% in experiment [19]; 104% in experiment [9]; 121% in experiment [10]; 117% in experiment [20]; 99.9% in [11]. In addition, the growth in experiment [12] was 105%; in experiment [13] it was 107%; in experiment [14], 107%; in experiment [15] it was 103%; in experiment [16] it was 110%; in experiment [17], 107%. In addition, the growth in experiment [18] is 105%.
For `O=C(N=Nc1c(O)[nH]c2ccccc12)Nc1ccc(F)cc1`, the growth in experiment [1] is 102%; in experiment [2], 94.3%; in [3] it was 94.6%; in experiment [5], 113%; in [6], 92.8%; in experiment [7] it was 81.5%. Further, the growth is 102% in [8]; 95.4% in [19]; 92.5% in experiment [9]; 84.2% in experiment [10]; 91% in experiment [20]; 96.7% in [11]. Moreover, the growth was 90.4% in experiment [12]; 103% in experiment [13]; 80.5% in experiment [14]; 85.2% in experiment [15]; 102% in experiment [16]; 96.2% in [17]. Further, in experiment [18], the growth is 104%.
For the compound `CCN1C(=O)N(CC)C2C1NN=c1s/c(=C3\C(=O)N(CCC(C)C)c4ccccc43)c(=O)n12` (centres undefined), the growth in experiment [1] was 60.8%; in [2], 48.2%; in experiment [3] it was 25.2%; in experiment [5] it was 79.8%; in experiment [6], 30.7%; in experiment [7], 29.9%. Besides, the growth in experiment [8] was -1.36% (active); in [19] it was 13.7%; in [9] it was 20.7%; in [11], 9.81% (active); in experiment [12], 34.1%; in experiment [13], 45.5%. Also, the growth in experiment [14] is 43.7%; in experiment [15], 19.4%; in experiment [16] it was 3.23% (active); in experiment [17] it was 15%; in experiment [18], 8.98% (active).
Turning to `CNC(=O)c1cc(Oc2cccc3nc(NC(=O)Nc4cc(C(F)(F)F)ccc4Cl)ccc23)ccn1`, the growth in experiment [1] is 119%; in [2], 99.5%; in [5], 111%; in experiment [6] it was 101%; in [7] it was 85.8%; in experiment [8], 109%. Also, the growth is 80.8% in [19]; 89.5% in experiment [9]; 48.2% in experiment [10]; 78.8% in experiment [20]; 78% in experiment [11]; 98.7% in [12]. Besides, the growth in experiment [13] was -10.5% (active); in [14], 115%; in experiment [15], 108%; in experiment [16], 95.4%; in [17], 76.4%; in experiment [18], 93.8%.
For `CC1=C2[C@@H](CC1)[C@]1(C)O[C@@](C3CCCCC3)(C[C@H]1OC(=O)CO)[C@H]2OC(=O)/C=C/c1ccccc1`, the growth in experiment [1] is 80.3%; in [2] it was 83.3%; in [4] it was -5.9% (active); in experiment [5], 97.6%; in experiment [6], 3.28% (active); in experiment [7], 78.4%. Further, the growth in [8] is -89.9% (active); in experiment [19] it was 78.5%; in experiment [9], 67.9%; in [10] it was 52.1%; in [20], 58.5%; in experiment [11] it was 5.17% (active). The growth in experiment [12] was 88.8%; in experiment [13], 92.9%; in [14] it was 86%; in experiment [15], 85.1%; in experiment [16], 85%; in [17], -15.2% (active). In addition, in [18], the growth is -2.43% (active).
As to `N#C/C(=C\c1ccc([N+](=O)[O-])cc1)n1nnc2cc(F)c(F)cc21`, the growth in experiment [1] was 95.9%; in experiment [2], 82.1%; in [5], 6.11% (active); in experiment [6], -74.9% (active); in [7] it was 6.07% (active); in [8], 67.6%. Further, the growth was 4.63% (active) in experiment [19]; 3.58% (active) in [9]; -0.476% (active) in experiment [10]; -22.4% (active) in experiment [20]; 11.4% in experiment [11]; 21% in experiment [12]. The growth in [13] is 9.19% (active); in [14], 94.2%; in experiment [15], -10.9% (active); in [16] it was -40.1% (active); in experiment [17], 58.4%; in [18], 9.64% (active).
For the compound `Cc1ccc(-c2nc(N3CCNCC3)c3oc(-c4ccc(C)cc4)nc3n2)cc1`, the growth in experiment [1] was 99.2%; in experiment [2], 120%; in experiment [4] it was 64.6%; in [5], -30.4% (active); in experiment [6] it was 50.7%; in [7] it was 101%. The growth is 94.8% in experiment [8]; -72.2% (active) in [19]; -72.6% (active) in experiment [9]; -49.1% (active) in experiment [20]; -69% (active) in [11]; 78.4% in experiment [12]. The growth was 11.9% in experiment [13]; 86.2% in experiment [14]; -77.1% (active) in [15]; -94.6% (active) in [16]; 99.2% in experiment [17]; -28.9% (active) in experiment [18].
Take `CC1(C)CC(=O)c2c(nn(-c3ccc(Br)cc3)c2-c2cn(-c3ccccc3)nc2-c2cccnc2)C1`: the growth in experiment [1] is 98.1%; in [2], 92.5%; in experiment [4], 65.4%; in [5], 140%; in experiment [6], 93.4%; in experiment [7], 66.5%. For the same compound, the growth in experiment [8] was 98.5%; in [19], 94.4%; in experiment [9], 81.5%; in experiment [10], 112%; in experiment [20] it was 72.5%; in experiment [12], 106%. In addition, the growth in experiment [14] is 82.5%; in [15], 93.9%; in experiment [16] it was 99.7%; in [17] it was 98.1%; in [18] it was 94%.
`COc1ccc(C(O)c2cc3c(N)c(C(=O)Nc4cccc(Cl)c4C)sc3nc2C)cc1` (centres undefined): the growth was 17% in experiment [1]; 35% in experiment [2]; 17.9% in [4]; 44.1% in experiment [5]; 24.7% in experiment [6]; 13.8% in [7]. The growth is -24.7% (active) in experiment [8]; 10.1% in experiment [19]; 15.2% in experiment [9]; 0.176% (active) in experiment [10]; -2.02% (active) in experiment [20]; 10.1% in [11]. The growth is 35.5% in experiment [12]; 25.7% in experiment [13]; 11.6% in experiment [14]; 10.7% in experiment [15]; -11% (active) in [16]; 13.6% in [17]. Besides, the growth in [18] was 7.99% (active).
Consider `CC(C)(C)n1cc(-c2ccnc(NCCCNS(=O)(=O)c3cccc4ccccc34)c2)c(-c2cccc(F)c2)n1`, for which the growth is 107% in experiment [1]; 68.6% in [2]; 65.9% in experiment [4]; 97% in [5]; 91.5% in experiment [6]; 94.3% in [7]. The growth was 29.2% in [8]; 56.9% in experiment [19]; 57.9% in experiment [9]; 27.8% in [10]; 65.4% in [20]; 81.4% in experiment [11]. Also, the growth in experiment [12] is 91.9%; in experiment [13], 78.1%; in experiment [14], 91.9%; in experiment [15], 78.9%; in experiment [16], 90.1%; in experiment [17] it was 91.4%. Besides, the growth in [18] was 78.2%.
Take `COc1ccc(/C=C/C(=O)c2ccc(NC(=O)CSc3nc4c([nH]3)c(=O)n(C)c(=O)n4C)cc2)cc1OC`: the growth in [1] is 110%; in experiment [2] it was 88.5%; in [4], 90.8%; in experiment [5], 97.9%; in experiment [6], 94.4%; in [7], 84.7%. The growth was 71.7% in experiment [8]; 66% in experiment [19]; 72.4% in experiment [9]; 36.6% in experiment [10]; 85.9% in experiment [20]; 89.7% in experiment [11]. In addition, the growth in experiment [12] was 83.9%; in [13], 72.6%; in experiment [14] it was 102%; in experiment [15], 71.3%; in experiment [16], 70%; in experiment [17], 81.3%. For the same compound, the growth in experiment [18] was 96.1%.
Turning to `COc1cccc(-c2cc(-c3cccc(Cl)c3)c(C#N)c(=O)[nH]2)c1`, the growth was 60.8% in experiment [1]; 90.4% in [2]; 71.5% in [4]; 95.9% in experiment [5]; 94.2% in experiment [6]; 64.9% in experiment [7]. Further, the growth is 45.8% in experiment [8]; 28.2% in [19]; 64.8% in experiment [9]; 45.5% in experiment [10]; 96.7% in [12]; 73% in experiment [13]. The growth in experiment [14] is 81%; in experiment [15], 71.8%; in [16], 51%; in [17], 49.3%; in experiment [18], 69.2%.

The record behind these values is PubChem BioAssay (NCI).
